In all, about 310,000 compounds went through this assay and about 14,000 (4.5%) showed an effect of 50% or more. Effects have a minus sign here. This excerpt belongs to a sample that is enriched for strong results.
These molecules were tested against human ether-à-go-go-related gene (hERG) potassium channel (human, UniProt Q12809) (assay: primary screen, population patch clamp on CHO cells stably expressing hERG; higher = less effect of the substance).
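Note: peak tail current of the secondary pulse compared with the same well before compound.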

Chain of human ether-à-go-go-related gene (hERG) potassium channel (Q12809 whole entry, looked up): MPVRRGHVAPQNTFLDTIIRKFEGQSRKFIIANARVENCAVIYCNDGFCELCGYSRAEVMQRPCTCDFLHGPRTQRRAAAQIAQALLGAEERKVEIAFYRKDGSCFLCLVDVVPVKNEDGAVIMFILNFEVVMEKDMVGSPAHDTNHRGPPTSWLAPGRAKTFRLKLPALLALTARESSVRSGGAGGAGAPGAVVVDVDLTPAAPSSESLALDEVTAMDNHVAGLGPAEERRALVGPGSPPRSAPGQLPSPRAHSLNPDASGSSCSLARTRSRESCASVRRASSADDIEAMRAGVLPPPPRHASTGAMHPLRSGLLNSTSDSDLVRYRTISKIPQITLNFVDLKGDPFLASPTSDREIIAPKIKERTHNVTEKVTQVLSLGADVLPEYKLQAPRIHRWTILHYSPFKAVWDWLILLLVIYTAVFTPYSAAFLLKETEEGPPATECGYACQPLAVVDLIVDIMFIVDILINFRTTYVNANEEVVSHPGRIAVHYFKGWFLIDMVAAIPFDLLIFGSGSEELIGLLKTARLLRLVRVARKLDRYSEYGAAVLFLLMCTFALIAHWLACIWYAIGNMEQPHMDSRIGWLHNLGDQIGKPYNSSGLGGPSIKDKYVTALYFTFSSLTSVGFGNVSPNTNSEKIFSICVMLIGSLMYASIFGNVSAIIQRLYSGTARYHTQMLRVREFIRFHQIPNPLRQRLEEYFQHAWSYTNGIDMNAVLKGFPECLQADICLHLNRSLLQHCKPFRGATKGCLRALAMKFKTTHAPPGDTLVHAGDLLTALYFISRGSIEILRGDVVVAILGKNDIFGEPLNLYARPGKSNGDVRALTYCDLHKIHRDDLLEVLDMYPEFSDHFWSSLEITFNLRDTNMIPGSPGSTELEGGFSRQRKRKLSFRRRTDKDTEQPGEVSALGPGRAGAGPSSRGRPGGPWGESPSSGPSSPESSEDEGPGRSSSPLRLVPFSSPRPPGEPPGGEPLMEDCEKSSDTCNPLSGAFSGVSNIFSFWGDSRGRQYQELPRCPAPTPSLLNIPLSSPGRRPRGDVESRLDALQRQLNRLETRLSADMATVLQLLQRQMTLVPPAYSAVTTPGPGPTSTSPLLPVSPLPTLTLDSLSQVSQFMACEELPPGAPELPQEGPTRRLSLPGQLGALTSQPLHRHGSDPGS

Row | SMILES | hERG current change (%, negative = inhibition) at 10uM [%]
1 | O=C1CC2(CCN(C(=O)c3ccc(F)cc3)CC2)Oc2ccccc21 | -76
2 | C=CCn1c(=O)c(C=Nc2cccnc2Cl)c(O)n(CCCC)c1=O | -5.65
3 | COC(=O)c1ccccc1NC(=O)c1cc[n+](C)cc1 | 11.8
4 | COc1cccc(N=Nc2c(N)[nH]n3c(=O)c4c(nc23)CCCC4)c1 | 12.2
5 | Br.CCCCn1c(=N)n(CC(=O)O)c2ccccc21 | 22.4
6 | COCCNC(=O)c1noc2c1CCc1cc(OC)ccc1-2 | -6.83
7 | COC(=O)C1=C(C)N(Cc2ccccc2)C(=O)/C1=C\c1ccco1 | 2.06
8 | CCOC(=O)N1CCN(c2c(NC3CCN(Cc4ccccc4)CC3)c(=O)c2=O)CC1 | 7.18
9 | S=c1[nH]nc(-c2ccccc2)n1/N=C/c1cccc(Br)c1 | 21.4
10 | CC(=O)c1cc(O)c2ccccc2c1O | -2.58
11 | Cn1c(=O)[nH]c(=O)c2c1nc(N1CCOCC1)n2CCc1ccccc1 | -0.713
12 | CCC(C(=O)NCCN1CCOCC1)n1c2ccccc2c2nc(=O)cc(C)n21 (stereo not drawn) | 23.1
13 | Cc1cc(N)n2ncc(-c3cccc(Br)c3)c2n1 | -2.75
14 | O=C(NCCc1ccccc1)c1cccc(S(=O)(=O)N2CCCCC2)c1 | 5.18
15 | O=C(NC1CCCCC1)C1CCCN(S(=O)(=O)c2cccs2)C1 (stereo not drawn) | 11.3
16 | CCc1ccc(NC(=O)Nc2cc(C(=O)NCC3CCCO3)ccc2N2CC3CC(C2)c2cccc(=O)n2C3)cc1 (stereo not drawn) | -17.6
17 | O=C(CN1CCC(C(O)(c2ccccc2)c2ccccc2)CC1)Nc1ccccc1 | -42.1
18 | COc1ccc(C(CNC(=O)c2cccc(NS(=O)(=O)c3ccc(C)c(F)c3)c2)N(C)C)cc1 (stereo not drawn) | -62.6
19 | Cn1c(=O)[nH]c(=O)c2c1nc(N1CCNCC1)n2Cc1cccc2ccccc12 | -16.4
20 | O=c1oc(-c2cccs2)nc2sc3c(c12)CCCC3 | -1.83
21 | COc1ccc(N2CCN(C(=O)c3ccc(CS(=O)(=O)c4ccccc4C)o3)CC2)cc1 | -21.5

Row | SMILES | hERG current change (%, negative = inhibition) at 10uM [%]
22 | Cc1ccc(Cl)c(NC(=S)N(CCCN2CCOCC2)Cc2ccco2)c1 | -35.3
23 | Cc1cc(=O)[nH]c(N2CCN(Cc3ccccc3)CC2)n1 | -2.95
24 | CCOC(=O)c1ccc(NC(=O)CNC(=O)c2ccco2)cc1 | 13.8
25 | Cc1cc(C(=O)COC(=O)CC2Sc3ccccc3NC2=O)c(C)n1-c1ccccc1 (stereo not drawn) | 28
26 | O=C(NCC(=O)N1CCCCCC1)c1ccc(OC(F)F)cc1 | -11.3
27 | O=C(CNS(=O)(=O)/C=C/c1ccccc1)OC1CCOC1=O (stereo not drawn) | 15.9
28 | O=C1CC(c2ccccc2Cl)CC(O)=C1C=Nc1ccccc1 (stereo not drawn) | 0.512
29 | Cc1ccc2nc(Br)c3c(c2c1)OC(CBr)C3 (stereo not drawn) | -33.6
30 | Cc1cccn2c(=O)c3cc(C#N)c(=NC(=O)c4cccs4)n(CC(C)C)c3nc12 | -11.5
31 | CC1CCCN(C(=O)C2CCN(c3nc(-c4ccccc4)nc4c3CCC4)CC2)C1 (stereo not drawn) | -55.1
32 | COc1ccccc1N1CCN(C(=O)CCSCc2ccccc2F)CC1 | 4.41
33 | Cn1nc(C(=O)Nc2cccc(C(=O)NC3CC3)c2)c2ccccc2c1=O | -35.3
34 | O=C(/C=C/c1ccc([N+](=O)[O-])s1)N1CCCC1 | -52.9
35 | COCCN1Cc2cc3cc(C)ccc3nc2SC1=Nc1ccc(OC)cc1 | 7.73
36 | Cn1c(=O)c2c(nc(SCCN3CCOCC3)n2Cc2ccc(F)cc2)n(C)c1=O | -56
37 | CCOC(=O)CN(C(=O)CN1CCC(n2nnc3cc(C)ccc32)CC1)c1ccccc1 | -53.8
38 | CCOC(=O)c1nn(-c2ccccc2)c(=O)cc1OCC(=O)Nc1cc(C)ccc1OC | -44
39 | C[C@H]1CC[C@H]2C(=O)N3[C@H](c4cccc(N5CCCC5=O)c4)[C@@H](C)CC[C@H]3C(=O)N2[C@@H]1c1cccc(N2CCCC2=O)c1 | -56.3
40 | CCOC(=O)c1oc2ccc(/C=N/O)c(Cl)c2c1C | 37.3
41 | CCC(CC)C(=O)Nc1cc([N+](=O)[O-])ccc1F | -2.25
42 | O=C(CNC(=O)Cc1cccc2ccccc12)NCc1ccccc1F | 14.8

Row | SMILES | hERG current change (%, negative = inhibition) at 10uM [%]
43 | O=C(Cc1ccccc1)N/N=C/C=C/c1ccccc1[N+](=O)[O-] | 1.71
44 | CCN(CC(=O)NCc1cccs1)C(=O)c1ccccc1F | 9.12
45 | CCOc1cc2c(cc1OCC)CN(CC(=O)Nc1ccccc1C(=O)NC1CC1)CC2 | -31.4
46 | OCC1(CCOc2ccccc2)CCN(Cc2cccn2-c2ncccn2)CC1 | -82.2
47 | Cc1nonc1NC(=O)CSc1nnc(-c2ccoc2C)n1C | 4.89
48 | CCOC(=O)c1cnn(-c2nc(CC)nc3sc4c(c23)CCC4)c1N | 8.44
49 | COCC(C)OC(=O)c1c(N)n(CC(C)C)c2nc3ccccc3nc12 (stereo not drawn) | -67.8
50 | Cc1ccc(S(=O)(=O)N2[C@@H](c3ccccc3)C(C(=O)O)=CC[C@H]2c2ccc(Cl)cc2)cc1 | 18.6
51 | COc1ccc(S(=O)(=O)NCC2CCCN(Cc3ccc(O)cc3)C2)cc1 (stereo not drawn) | -59.2
52 | Cc1cccc(N2CC(C)Cn3c2nc2c3c(=O)[nH]c(=O)n2C)c1 (stereo not drawn) | -0.757
53 | CC(=O)c1ccc(NC(=O)N2CCCC(C(=O)c3ccc4c(c3)OCO4)C2)cc1 (stereo not drawn) | -16.4
54 | CC(=O)Nc1c(NCC(C)C)c2ccccc2oc1=O | 16.7
55 | CC(=O)Nc1ccc(S(=O)(=O)N2CCN(c3cc(C)nc4ccccc34)CC2)cc1 | -88.5
56 | CC1CCN(S(=O)(=O)c2ccc3[nH]c(=O)[nH]c3c2)CC1 | -3.58
57 | O=C(Nc1ccc(F)cc1F)C1CCCN(c2ncnc3c2nc2n3CCCCC2)C1 (stereo not drawn) | -62
58 | Cc1ccc(C)n1-c1ccc(C(=O)NC2CCN(Cc3ccccc3)CC2)cc1 | -65.5
59 | O=C(CCC(=O)N1CCOc2ccc(Cl)cc21)NCc1ccccc1 | -21.7
60 | Cc1cc(C(=O)N/N=C2\CCCC(C)C2)n[nH]1 (stereo not drawn) | 11
61 | O=C(C1CCN(S(=O)(=O)c2ccc(-n3cnnn3)cc2)CC1)N1CCCCC1 | -30.1
62 | CCCCC(CCC(=O)Nc1ccccc1C(=O)OCC)C(=O)O (stereo not drawn) | -3.09
63 | Cc1ccc(S(=O)(=O)Cc2ccc(C(=O)N3CCCC3)o2)cc1 | -6.89

Row | SMILES | hERG current change (%, negative = inhibition) at 10uM [%]
64 | CCCC(c1nnnn1Cc1ccco1)N1CCN(C(=O)c2ccco2)CC1.Cl (stereo not drawn) | -11.8
65 | O=C(O)/C=C/C(=O)Nc1ccc(OC(F)(F)F)cc1Br | 15.7
66 | COc1cccc(N2CCN(C(=O)c3ccc(=O)oc3)CC2C)c1 (stereo not drawn) | -59.7
67 | Clc1ccc(C2[C@H]3CN(CC4CCCCC4)[C@H](c4ccccc4)C34CC2(c2cccnc2)C4)cn1 (stereo partly drawn) | -26.1
68 | O=C(NCc1ccc(F)cc1)c1ccc(CS(=O)Cc2ccccc2Cl)o1 (stereo not drawn) | -37.3
69 | Cc1cccn2c(=O)c(/C=C(\C#N)S(=O)(=O)c3ccccc3)c(N3CCCCC3)nc12 | 9.28
70 | O=c1c2ccccc2oc2cc(C#Cc3ccccn3)ccc12 | 7.36
71 | CC(=O)Nc1ccccc1C(=O)OCC(=O)c1ccccc1Cl | -12
72 | CN(CC(=O)Nc1ccc(Cl)c(C(F)(F)F)c1)C(=O)CNC(=O)C1CCCCC1 | -31.5
73 | COCCCNC(=O)[C@H](CSCc1ccccc1)N1Cc2ccccc2C1=O | -14.5
74 | CC(C)c1nnc(NC(=O)CCS(=O)(=O)c2ccccc2)s1 | 19.5
75 | O=C(CCN1C(=O)c2cccc3cccc(c23)C1=O)N1CCOCC1 | 19.9
76 | COc1ccc(CCC(=O)NCc2cn3ccsc3n2)cc1 | 13
77 | Cc1ccc(C(=O)OCC(=O)N2CCOCC2)cc1 | 15.6
78 | O=C1CCCc2c1cc(C(=O)NCc1ccco1)c(=O)n2-c1ccc(Cl)cc1 | -69.3
79 | CCn1cc(C(=O)NCc2ccc3c(c2)OCO3)c(=O)c2cc(F)c(N3CCN(C(=O)c4ccco4)CC3)cc21 | -1.93
80 | NC(=O)COC(=O)CC12CC3CC(CC(Br)(C3)C1)C2 | 24.6
81 | Cc1ccc(Cl)cc1NC(=O)CC1NCCNC1=O (stereo not drawn) | 13.6
82 | CCCC(=O)Nc1ccc(N2CCCCC2)cc1 | -8.42
83 | CCN(CC)S(=O)(=O)c1cc(C(=O)Nc2cccnc2)ccc1Cl | -67.9
84 | O=C(CSc1cccc[n+]1[O-])c1cc2ccccc2o1 | -4.46

— article PMC4336329 (PLoS ONE, 2015)
